# What was measured:
# Assay in all cases: area under confluence curve of compound monotherapy; compare to DMSO control AUC of the same experiment (AUC (confluence x time, arbitrary))
# [1] = system: H1975
# In short: (§1)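 Adenocarcinoma lines were grown in RPMI 1640 with 10% FBS at 37 °C and 5% CO2, seeded at 20,000–30,000 cells/well in 48-well plates, and treated the next day with test compound alone at one dose: 1 uM or the highest dose giving <50% parental inhibition. Every 3–4 days the wells were washed with PBS and the drug was refreshed, and medium was drug-free from the DTP stage (10–21 days). IncuCyte tracked confluence until wells given only an EGFR inhibitor regrew. Area under the confluence curve was calculated in Prism, taking the median of triplicates where run, and set beside the vehicle value from the same experiment.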
# [2] = system: HCC2279
# In short: as §1
# [3] = system: HCC2935
# In short: as §1
# [4] = system: HCC4006
# In short: as §1
# [5] = system: HCC827
# In short: as §1
# [6] = system: II-18
# In short: as §1
# [7] = 100 nM, DMSO control AUC in same experiment: 16638
# [8] = 1000 nM, DMSO control AUC in same experiment: 15857
# [9] = 1000 nM, DMSO control AUC in same experiment: 14404
# [10] = 1000 nM, DMSO control AUC in same experiment: 19215
# [11] = 1000 nM, DMSO control AUC in same experiment: 18415
# [12] = 1000 nM, DMSO control AUC in same experiment: 21320
# [13] = 1000 nM, DMSO control AUC in same experiment: 11834
# [14] = 1000 nM, DMSO control AUC in same experiment: 20657
structure (smiles),measurement,setting,value
O=C(NC[C@H](O)CN1CCc2ccccc2C1)c1ccnc(NC2CCC2)c1,area under confluence curve,"[1]; 300 nM, DMSO control AUC in same experiment: 20657",20400
same,area under confluence curve,"[2]; 300 nM, DMSO control AUC in same experiment: 40085",25900
same,area under confluence curve,"[3]; 300 nM, DMSO control AUC in same experiment: 15413",16200
same,area under confluence curve,"[4]; 300 nM, DMSO control AUC in same experiment: 10921",8430
same,area under confluence curve,"[5]; 300 nM, DMSO control AUC in same experiment: 43928",45500
same,area under confluence curve,"[6]; 300 nM, DMSO control AUC in same experiment: 7080",8360
Cc1nc(Nc2ncc(C(=O)Nc3c(C)cccc3Cl)s2)cc(N2CCN(CCO)CC2)n1 [Dasatinib],area under confluence curve,"[1]; 100 nM, DMSO control AUC in same experiment: 14522",4980
same,area under confluence curve,"[2]; 100 nM, DMSO control AUC in same experiment: 29252",28300
same,area under confluence curve,"[3]; 100 nM, DMSO control AUC in same experiment: 13875",10400
same,area under confluence curve,[4]; [7],11900
same,area under confluence curve,"[5]; 100 nM, DMSO control AUC in same experiment: 30859",25600
same,area under confluence curve,"[6]; 30 nM, DMSO control AUC in same experiment: 11408",10100
Cc1nc(N2CCC3(CC2)CO[C@@H](C)[C@H]3N)c(CO)nc1-c1cccc(Cl)c1Cl,area under confluence curve,[1]; [8],17200
same,area under confluence curve,[2]; [9],12100
same,area under confluence curve,[3]; [10],19100
same,area under confluence curve,[4]; [11],19200
same,area under confluence curve,[5]; [12],14900
same,area under confluence curve,[6]; [13],3600
COC(=O)c1ccc([C@H]2c3[nH]c4ccccc4c3C[C@H](C(=O)OC)N2C(=O)CCl)cc1,area under confluence curve,"[1]; 100 nM, DMSO control AUC in same experiment: 26010",25200
same,area under confluence curve,"[2]; 100 nM, DMSO control AUC in same experiment: 9426",9000
same,area under confluence curve,"[3]; 100 nM, DMSO control AUC in same experiment: 11459",11700
same,area under confluence curve,[4]; [7],16200
same,area under confluence curve,"[5]; 100 nM, DMSO control AUC in same experiment: 35394",29100
same,area under confluence curve,"[6]; 100 nM, DMSO control AUC in same experiment: 13556",7620
C[C@@H](Nc1cc(F)cc(F)c1)c1cc(C(=O)N(C)C)cc2c(=O)cc(N3CCOCC3)oc12,area under confluence curve,[1]; [14],18600
same,area under confluence curve,"[2]; 1000 nM, DMSO control AUC in same experiment: 29252",24500
same,area under confluence curve,"[3]; 1000 nM, DMSO control AUC in same experiment: 13875",10800
same,area under confluence curve,"[4]; 1000 nM, DMSO control AUC in same experiment: 16638",13600
same,area under confluence curve,"[5]; 1000 nM, DMSO control AUC in same experiment: 27404",24900
same,area under confluence curve,"[6]; 1000 nM, DMSO control AUC in same experiment: 18482",11000
Cc1cc(N2C[C@@H](C)N[C@@H](C)C2)ncc1-c1ccc(-c2nc3c(ccn3C)c(=O)[nH]2)cc1,area under confluence curve,[1]; [14],19600
same,area under confluence curve,"[2]; 1000 nM, DMSO control AUC in same experiment: 40085",40800
same,area under confluence curve,"[3]; 1000 nM, DMSO control AUC in same experiment: 15413",14600
same,area under confluence curve,"[4]; 1000 nM, DMSO control AUC in same experiment: 10921",10500
same,area under confluence curve,"[5]; 1000 nM, DMSO control AUC in same experiment: 48895",48800
same,area under confluence curve,"[6]; 1000 nM, DMSO control AUC in same experiment: 7080",6490
CN(C)CCCOc1ccc(-c2ccc3ncc4c(c3c2)n(C2CCOCC2)c(=O)n4C)cn1,area under confluence curve,"[1]; 300 nM, DMSO control AUC in same experiment: 26223",22300
same,area under confluence curve,"[2]; 300 nM, DMSO control AUC in same experiment: 14404",14100
same,area under confluence curve,"[3]; 300 nM, DMSO control AUC in same experiment: 19215",21000
same,area under confluence curve,"[4]; 300 nM, DMSO control AUC in same experiment: 18415",20100
same,area under confluence curve,"[5]; 300 nM, DMSO control AUC in same experiment: 21320",20700
same,area under confluence curve,"[6]; 300 nM, DMSO control AUC in same experiment: 11834",12300
COc1nn(C)cc1Nc1nccc(-c2c[nH]c3c(NC(=O)[C@@H](C)N4CCN(C)CC4)cccc23)n1,area under confluence curve,[1]; [8],17600
same,area under confluence curve,[2]; [9],15500
same,area under confluence curve,[3]; [10],20800
same,area under confluence curve,[4]; [11],18600
same,area under confluence curve,[5]; [12],19500
same,area under confluence curve,[6]; [13],5850
